Records with an inconclusive call do not appear. Active and inactive are the calls of the source. Rule for the calls, unless noted: active = hit-call score of the fitted dose curve at least 0.9, where 1 is the maximum; inactive = score below 0.9.
How the values were obtained:
[1] = CCTE_Shafer_MEA_acute_firing_rate_mean: CCTE's Neural Acute Assay for Mean Firing Rate, Shafer Lab (AID 2284009);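 note: analyzed for loss of signal so actives lower firing rate relative to DMSO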
Method in brief: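 Spontaneous spiking of primary rat cortical networks, DIV 13/15, 37 C. Compound 0.03-40 uM, n ≥3 wells; 40 min baseline vs 40 min treated. Endpoint fitted in loss-of-signal direction against DMSO.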

[2] = CCTE_Harrill_HTTr_Viability_MCF7: CCTE's 6-hour Cell Viability Assessment for the High-Throughput Transcriptomics (HTTr) Platform, in MCF-7 cells cultured in DMEM + 10% fetal bovine serum, Harrill Lab (AID 2284010)
Method in brief: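 Propidium iodide exclusion, imaged by high-content analysis, gauged viability after a six-hour exposure across eight concentrations. Cells were MCF-7 grown in DMEM with 10% fetal bovine serum; fits run in both directions against DMSO.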

[3] = CCTE_Harrill_HTTr_Apoptosis_MCF7: CCTE's 6-hour Apoptosis Assessment for the High-Throughput Transcriptomics (HTTr) Platform, in MCF-7 cells cultured in DMEM + 10% fetal bovine serum, Harrill Lab (AID 2284011)
Method in brief: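 Read-out: CellEvent Caspase 3/7 Green signal by high content imaging, gain-of-signal indicating apoptosis. MCF-7 cells, DMEM + 10% FBS, eight-point dilution series, 6 h exposure. Curves fitted bidirectionally relative to DMSO negative control.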

[4] = CCTE_Harrill_HTTr_CellCount_MCF7: CCTE's Cell Proliferation Assessment for the High-Throughput Transcriptomics (HTTr) Platform, Harrill Lab (AID 2284012; active = hit-call score of the fitted dose curve at least 0.9, where 1 is the maximum;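 note: cells exposed to compound for six hours; intended direction is loss of nuclei count meaning fewer cells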)
Method in brief: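 Cell count from high-content imaging of Hoechst-labeled nuclei serves as viability/growth readout. Chemicals were applied to MCF-7 cells in eight concentrations for six hours, with fitting in both directions relative to DMSO.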

[5] = CCTE_Shafer_MEA_acute_per_burst_spike_number_mean: CCTE's Neural Acute Assay for Average Number of Spikes Per Burst, Shafer Lab (AID 2284015);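 note: hits are decreases in mean spikes per burst versus baseline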
Method in brief: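 We recorded spontaneous network firing of rat cortical neurons for 40 min before and 40 min during exposure to compound at 0.03-40 uM, at 37 C. Spikes were detected adaptively at 8x rms noise, and the change in average spikes per burst was fitted against DMSO.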

[6] = CCTE_Shafer_MEA_acute_interburst_interval_mean: CCTE's Neural Acute Assay for Mean Interburst Interval, Shafer Lab (AID 2284016);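 note: percent change of mean interburst interval versus each well's own pre-dose baseline; curves fitted for decrease in interburst interval relative to DMSO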
Method in brief: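 MEA recording of spontaneous network bursting in primary rat cortical cultures; mean interburst interval was compared before and after a 40-min compound exposure (0.03-40 uM) and expressed as percent change, relative to DMSO.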

[7] = CCTE_Shafer_MEA_acute_burst_percentage_mean: CCTE's Neural Acute Assay for Percentage of Spikes in a Burst, Shafer Lab (AID 2284017);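 for AC50: curve fitted for loss of signal so potency reflects decreased burst percentage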
Method in brief: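 Compounds were tested at 0.03-40 uM on primary rat cortical neuron networks grown over microelectrodes, with at least three wells per compound. Spontaneous firing was recorded for 40 min before and 40 min after dosing, and the change in burst percentage was computed per well.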

[8] = CCTE_Shafer_MEA_acute_per_network_burst_spike_number_mean: CCTE's Neural Acute Assay for Average Number of Spikes in a Network Burst, Shafer Lab (AID 2284019)
Method in brief: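 Acute exposure of rat primary cortical networks (DIV 13/15) on MEAs; adaptive spike detection at 8x rms noise, 37 C. Percent change in spikes per network burst after 40 min with compound (0.03-40 uM), negative direction vs DMSO.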

[9] = CCTE_Shafer_MEA_acute_per_network_burst_spike_number_std: CCTE's Neural Acute Assay for Standard Deviation of Number of Spikes in a Network Burst, Shafer Lab (AID 2284020);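 note: fitted for decrease in spike-number SD versus DMSO so actives lower it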
Method in brief: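 Acute MEA exposure, rat cortical neurons, 0.03-40 uM. Per-well % change versus own baseline; DMSO as negative control.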

[10] = CCTE_Shafer_MEA_acute_network_burst_percentage: CCTE's Neural Acute Assay for Percentage of Network Bursts, Shafer Lab (AID 2284022);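 note: curves fitted for loss so actives lower network burst percentage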
Method in brief: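 Rat cortical cultures, DIV 13/15; 20 min equilibration, 40 min baseline, compound 0.03-40 uM, 40 min recording, 37 C. Spikes: 300-5000 Hz band-pass, threshold 8x rms noise. Readout: % change in network-burst spike fraction; loss direction vs DMSO.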

[11] = CCTE_Shafer_MEA_acute_cross_correlation_area: CCTE's Neural Acute Assay for Area of Cross Correlation, Shafer Lab (AID 2284024);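 note: rat primary cortical neuron networks on 48-well MEA at DIV 13 or 15 with 40 min exposure; area under pooled inter-electrode spike cross-correlation near zero lag as percent change from own baseline; curves fitted for loss of cross-correlation area so actives lower synchrony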
Method in brief: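 Rat cortical cultures, DIV 13/15, MEA; spikes detected at 8x rms noise (300-5000 Hz band-pass). Compound 0.03-40 uM, ≥3 wells each. Readout: % change in pooled inter-electrode cross-correlation area vs own baseline; DMSO negative control.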

[12] = CCTE_Shafer_MEA_acute_cross_correlation_HWHM: CCTE's Neural Acute Assay for Cross Correlation at Half Width at Half Maximum, Shafer Lab (AID 2284026);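 note: percent change per well from pre-dose baseline in spike cross-correlogram half width; hits are a decrease in cross-correlogram half width relative to DMSO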
Method in brief: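 Read-out: half width at half maximum of action-potential cross-correlogram, percent change versus pre-treatment baseline, fitted in loss direction against DMSO. Rat cortical cultures, DIV 13 or 15, dosed 0.03-40 uM, 40-min recordings at 37 C.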

[13] = CCTE_Shafer_MEA_acute_synchrony_index: CCTE's Neural Acute Assay for Synchrony, Shafer Lab (AID 2284027);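 note: network synchrony index of spontaneous spiking in primary rat cortical neurons on MEAs; fitted for loss of signal so actives lower synchrony relative to DMSO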
Method in brief: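 The synchrony index is taken as percent change per well between a 40 min baseline and a 40 min recording with compound (0.03–40 uM), at 37C. Rat cortical cultures on multiwell MEAs at DIV 13 or 15, spike threshold 8× rms noise.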

[14] = target: Estrogen receptor (Homo sapiens) (UniProt P03372); test: CCTE_Deisenroth_AIME_384WELL_LUC_Active: CCTE's 384-well Estrogen Receptor Transactivation Assay with AIME metabolic competence (ERTA luciferase; metabolism positive), Deisenroth Lab (AID 2284030; active = hit-call score of the fitted dose curve at least 0.9, where 1 is the maximum)
Method in brief: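 Readout: bioluminescent luciferase induction in VM7Luc4E2 cells 24 hour after receiving medium from a 2 h rat hepatic S9 (induced, alginate microsphere) metabolism step. Concentrations 0.002 - 200 uM; activity scaled to 17beta-estradiol positive control.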

[15] = CCTE_Deisenroth_AIME_384WELL_CTox_Active: Cytotoxicity Assessment (CTOX) in CCTE's 384-well Estrogen Receptor Transactivation Assay with AIME metabolic competence (metabolism positive), Deisenroth Lab (AID 2284037; active = hit-call score of the fitted dose curve at least 0.9, where 1 is the maximum;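 note: chemicals first conditioned 2 h by alginate-bound induced rat liver S9 before cells; activity means signal loss indicating cell death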)
Method in brief: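 VM7Luc4E2 breast cells received medium pre-incubated 2 h with chemical over alginate microspheres holding induced male Sprague Dawley rat liver S9; viability read 24 h later by protease-substrate fluorescence. Loss of signal, bidirectional fit, 0.002–200 uM.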

[16] = CCTE_Shafer_MEA_dev_firing_rate_mean: CCTE's Neural Network Formation Assay for Mean Firing Rate, Shafer Lab (AID 2284031);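 note: AUC of well mean spike rate recorded on DIV 5 7 9 and 12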;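 for AC50: curve fitted for loss of firing so AC50 reflects decreased mean firing rate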
Method in brief: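 Spike frequency (spikes/recording length, averaged over active electrodes) was recorded on days 5, 7, 9 and 12 and collapsed to AUC; rat cortical cultures received compound continuously over 12 days of network development.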

[17] = CCTE_Deisenroth_AIME_96WELL_CTox_Active: Cytotoxicity Assessment (CTOX) in CCTE's 96-well Estrogen Receptor Transactivation Assay with AIME metabolic competence (metabolism positive), Deisenroth Lab (AID 2284028; active = hit-call score of the fitted dose curve at least 0.9, where 1 is the maximum)
Method in brief: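 Cytotoxicity in VM7Luc4E2 breast cells after 24 h exposure to medium from a 2 h metabolic pre-incubation with induced rat hepatic S9 in alginate microspheres; fluorescent live-cell protease readout, 10-point series 0.002–200 uM, n=4.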

[18] = CCTE_Deisenroth_AIME_96WELL_CTox_Inactive: Cytotoxicity Assessment (CTOX) in CCTE's 96-well Estrogen Receptor Transactivation Assay without AIME metabolic competence (metabolism negative), Deisenroth Lab (AID 2284029; active = hit-call score of the fitted dose curve at least 0.9, where 1 is the maximum)
Method in brief: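 Metabolism-negative mode: alginate-water lids without rat S9, 2 h pre-incubation of 10-point series (0.002 - 200 uM). Conditioned medium on VM7Luc4E2 cells 24 h; loss of fluorescent live-cell protease signal marks cytotoxicity.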

[19] = target: Estrogen receptor (Homo sapiens) (UniProt P03372); test: CCTE_Deisenroth_AIME_96WELL_LUC_Active: CCTE's 96-well Estrogen Receptor Transactivation Assay with AIME metabolic competence (ERTA luciferase; metabolism positive), Deisenroth Lab (AID 2284023; active = hit-call score of the fitted dose curve at least 0.9, where 1 is the maximum)
Method in brief: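 Metabolism-positive mode: induced rat hepatic S9 in alginate microspheres conditions test solutions (0.002 - 200 uM, 10 points) for 2 hours. VM7Luc4E2 ER luciferase reporter cells then exposed 24 h; positive-direction fit against 17beta-estradiol, n=4 typical.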

[20] = target: Estrogen receptor (Homo sapiens) (UniProt P03372); test: CCTE_Deisenroth_AIME_96WELL_LUC_Inactive: CCTE's 96-well Estrogen Receptor Transactivation Assay without AIME metabolic competence (ERTA luciferase; metabolism negative), Deisenroth Lab (AID 2284025; active = hit-call score of the fitted dose curve at least 0.9, where 1 is the maximum)
Method in brief: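 Metabolism-negative arm: chemicals (0.002–200 uM, 10 points) incubated 2 h with alginate-water microspheres, then medium moved onto VM7Luc4E2 cells for 24 h luciferase read-out. Positive direction vs 17beta-estradiol; n≥4 experiments.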

Measured: AC50

Estrogen receptor (Homo sapiens), sequence (P03372 whole entry, looked up): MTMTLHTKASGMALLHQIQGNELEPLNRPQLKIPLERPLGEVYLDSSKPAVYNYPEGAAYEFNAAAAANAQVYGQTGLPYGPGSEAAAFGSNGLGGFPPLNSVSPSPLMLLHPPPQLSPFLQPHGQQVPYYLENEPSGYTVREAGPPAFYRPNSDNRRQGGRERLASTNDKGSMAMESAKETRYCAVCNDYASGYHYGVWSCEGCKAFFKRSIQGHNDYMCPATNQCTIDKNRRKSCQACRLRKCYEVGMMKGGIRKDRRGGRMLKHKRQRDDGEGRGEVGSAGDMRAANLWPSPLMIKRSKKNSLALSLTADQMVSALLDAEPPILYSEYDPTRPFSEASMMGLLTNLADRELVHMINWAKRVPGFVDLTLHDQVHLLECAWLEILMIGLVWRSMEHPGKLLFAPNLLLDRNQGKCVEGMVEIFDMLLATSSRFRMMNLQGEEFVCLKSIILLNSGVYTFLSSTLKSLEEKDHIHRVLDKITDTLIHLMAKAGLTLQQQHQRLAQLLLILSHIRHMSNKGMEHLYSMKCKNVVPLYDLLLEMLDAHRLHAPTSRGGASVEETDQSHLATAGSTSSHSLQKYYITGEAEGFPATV

NS(=O)(=O)c1cc2c(cc1Cl)NCNS2(=O)=O
not listed: [14] | [15] | [16] | [17] | [18] | [19] | [20]
inactive: all other assays above

Nc1ccc2c(c1)C(=O)c1ccccc1C2=O
active: [14] 72.1 µM
not listed: [4] | [16] | [17] | [18] | [19] | [20]
inactive: all other assays above

FC(F)(F)C(F)(F)C(F)(F)C(F)(F)C(F)(F)C(F)(F)CCI
not listed: [4] | [14] | [15] | [17] | [18] | [19] | [20]
inactive: all other assays above

Cc1ccc2ncccc2c1
not listed: [4] | [16] | [17] | [18] | [19] | [20]
inactive: all other assays above

Nc1nc(N)c2nc(CNc3ccc(C(=O)N[C@@H](CCC(=O)O)C(=O)O)cc3)cnc2n1
inactive: [1] | [5] | [6] | [7] | [8] | [9] | [10] | [11] | [12] | [13]

C[Si]1(C)O[Si](C)(C)O[Si](C)(C)O[Si](C)(C)O1
not listed: [15] | [17] | [18] | [19] | [20]
inactive: all other assays above

Cc1ccc(C(C)C)c(O)c1
active: [7] 20 µM
not listed: [15] | [16] | [17] | [18] | [19] | [20]
inactive: all other assays above

c1cc(-c2ccncc2)ccn1
not listed: [14] | [15] | [16] | [17] | [18] | [19] | [20]
inactive: all other assays above

Cc1oc(-c2ccccc2)nc1CCOc1cccc2c1ccn2CCC(=O)O
inactive: [2] | [3]

CN[C@H]1CC[C@@H](c2ccc(Cl)c(Cl)c2)c2ccc(S(N)(=O)=O)cc21
inactive: [1] | [2] | [3] | [4] | [6] | [8] | [11] | [12]
active: [5] 20 µM | [7] 31.6 µM | [9] 20 µM | [10] 31 µM | [13] 32 µM

O=C(O)Cc1ccccc1Nc1c(Cl)cccc1Cl
inactive: [2] | [3] | [4]

O=c1[nH]cc(F)c(=O)[nH]1
inactive: [2] | [3] | [4] | [14]
active: [16] 4.24 µM

Cc1cccc([N+](=O)[O-])c1C
inactive: [2] | [3] | [4] | [14] | [15]

CCCCCCCCCCC
inactive: [2] | [3] | [4]

C[C@]12C=CC(=O)C=C1CC[C@@H]1[C@@H]2C(=O)C[C@@]2(C)[C@H]1CC[C@]2(O)C(=O)CO
inactive: [2] | [3] | [4] | [14] | [15]

CC1=C(/C=C/C(C)=C/C=C/C(C)=C/CO)C(C)(C)CCC1
inactive: [2] | [3] | [4] | [14]

Cc1cc(=O)[nH]c(=S)[nH]1
inactive: [2] | [3] | [4] | [14] | [16] | [15]

CCCCCC(=O)O
inactive: [2] | [3] | [14]

NCCO
inactive: [2] | [3] | [4] | [14] | [15]

COc1cccc2c1C(=O)c1c(O)c3c(c(O)c1C2=O)C[C@@](O)(C(=O)CO)C[C@@H]3O[C@H]1C[C@H](N)[C@H](O)[C@H](C)O1
active: [2] 37.5 µM | [3] 90.8 µM | [17] 51.6 µM | [18] 68.2 µM

CC1(C)NC(=O)NC1=O
inactive: [2] | [3] | [4] | [14] | [15]

CCNc1cccc(C)c1
inactive: [2] | [3] | [4] | [14]

CCCCOC(=O)CCCCCCCCC(=O)OCCCC
inactive: [2] | [3] | [14] | [15]

Cc1ccc(N(C)C)cc1
inactive: [14] | [15]

CCCCc1ccc2c(n1)[C@@H](c1ccc(OC)cc1C[C@H](C)C(=O)O)[C@H](C(=O)O)[C@H]2c1ccc2c(c1)OCO2
inactive: [2] | [3] | [4]

CC(C)c1ccc(C(=O)N=C(N)N)cc1S(C)(=O)=O
inactive: [2] | [3] | [4] | [16]

O=c1c(O)c(-c2ccc(O)c(O)c2)oc2cc(O)cc(O)c12
inactive: [2] | [3] | [15]
active: [14] 21.2 µM

OC[C@@H](O)[C@@H](O)[C@H](O)[C@H](O)CO
inactive: [2] | [3] | [4] | [16]

CNC(=O)[C@H]1O[C@@H](n2cnc3c(NCc4cc(Cl)ccc4OCc4cc(C)no4)ncnc32)[C@H](O)[C@@H]1N
inactive: [2] | [3] | [4] | [14] | [15]

CCOc1ccc2c(c1)C(C)=CC(C)(C)N2
active: [14] 34.5 µM
inactive: [2] | [3] | [15]

COCCOCCOC
inactive: [2] | [3] | [4] | [14] | [15]

COc1cc(C=O)ccc1O
inactive: [2] | [3] | [4] | [14] | [15]

COc1ccc(C)cc1N
inactive: [2] | [3] | [4] | [14]

CCCCCCCC=O
active: [14] 27.9 µM

Cc1cccc(C)c1O
inactive: [2] | [3] | [4] | [14] | [15]

COc1cc(/C=C/C(=O)CC(=O)/C=C/c2ccc(O)c(OC)c2)ccc1O
inactive: [2] | [3] | [4] | [19] | [20]
active: [17] 63 µM | [18] 93.8 µM

CC1(C)CC(N=C=O)CC(C)(CN=C=O)C1 (centres undefined)
inactive: [2] | [3] | [14]

CCCCCCC(=O)OCC
inactive: [14]
